In PubChem BioAssay (NCATS):
Calls of active or inactive are those of the source. No rule for the calls is given here.

These compounds were tested on HIV-1 nucleocapsid protein NCp7 (binding to TG oligonucleotide) (assay: HIV Nucleocapsid (AID 346;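 also: potency is for inhibitors that block NC binding and lower polarization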)). Conditions: HIV-1 NC / fluorescein-TGTGTGTG probe, fluorescence polarization.
Method in brief: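 Inhibition of nucleocapsid binding to single-stranded 5'-TGTGTGTG probe (10 nM) was measured by fluorescence polarization after 1 hr at room temperature with 100 nM protein under high-salt, zinc-containing, reducing conditions.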
Potency is read from the fitted curve at half-maximal effect.

Question: With `c1ccc2c(N3CCNCC3)nc(-c3ccoc3)nc2c1` as the compound, how does the Potency read?
Answer: > 20 µM (inactive)

Question: With `CN1CCC2(CC1)CCN(C(=O)c1ccncc1)CC2` as the compound, how does the Potency read?
Answer: > 20 µM (inactive)

Question: How did the Potency turn out when `COCCn1c(=O)c(-c2cccc(C#N)c2)nc2cnc(N(C)C)nc21` was run?
Answer: > 4 µM (inactive)

Question: Which Potency does the source give for `O=C(c1csnn1)N1CCC2(CCN(Cc3nccs3)CC2)CC1` here?
Answer: > 20 µM (inactive)

Question: For `O=C(c1ccco1)N1CCC2(CC1)CCN(c1ccccn1)CC2`, which Potency is on record?
Answer: > 20 µM (inactive)

Question: How did the Potency turn out when `O=c1c(-c2ccc(F)cc2)nc2cnc(Nc3ccccc3)nc2n1C[C@H]1CCCO1` was run?
Answer: > 20 µM (inactive)

Question: For `O=C(c1cc(C(F)(F)F)cc(C(F)(F)F)c1)N1CCC2(CCN(Cc3nccs3)CC2)CC1`, which Potency is on record?
Answer: > 20 µM (inactive)

Question: With `N#CCCn1c(=O)cnc2cnc(OCc3ccccc3)nc21` as the compound, how does the Potency read?
Answer: > 20 µM (inactive)

Question: Which Potency does the source give for `CN1CCN(c2ncc3nc(-c4ccc(F)cc4)c(=O)n(Cc4cccs4)c3n2)CC1` here?
Answer: > 20 µM (inactive)

Question: Which Potency does the source give for `c1csc(CNc2ncnc3ccc(-c4ccc5c(c4)OCO5)cc23)c1` here?
Answer: > 20 µM (inactive)

Question: How did the Potency turn out when `Cc1ccccc1-c1ccc2ncnc(NCCN3CCOCC3)c2c1` was run?
Answer: > 20 µM (inactive)

Question: How did the Potency turn out when `CN(C)c1ncc2nc(-c3ccc(Cl)cc3)c(=O)n(C[C@H]3CCCO3)c2n1` was run?
Answer: > 20 µM (inactive)

Question: How did the Potency turn out when `O=C(c1ccncc1)N1CCC2(CC1)CCN(c1ccncc1)CC2` was run?
Answer: > 20 µM (inactive)

Question: Which Potency does the source give for `COCCn1c(=O)c(-c2ccc(OC)cc2)nc2cnc(Oc3ccc(OC)cc3)nc21` here?
Answer: > 20 µM (inactive)

Question: How did the Potency turn out when `Cc1noc(C)c1-c1ccc2ncnc(NCc3cccs3)c2c1` was run?
Answer: > 20 µM (inactive)

Question: With `N#CCCn1c(=O)c(-c2cccc(C#N)c2)nc2cnc(N3CCOCC3)nc21` as the compound, how does the Potency read?
Answer: > 20 µM (inactive)

Question: With `Cc1noc(C)c1-c1cncnc1NC1CC1` as the compound, how does the Potency read?
Answer: > 20 µM (inactive)

Question: Which Potency does the source give for `c1ccc(Nc2ncnc3ccc(-c4cccnc4)cc23)cc1` here?
Answer: > 20 µM (inactive)

Question: How did the Potency turn out when `c1cncc(CNc2ncncc2-c2cccnc2)c1` was run?
Answer: > 20 µM (inactive)

Question: How did the Potency turn out when `COc1ncc2ncc(=O)n(C3CC3)c2n1` was run?
Answer: > 20 µM (inactive)

Question: With `COCC(=O)N1CCC2(CCN(Cc3nccs3)CC2)CC1` as the compound, how does the Potency read?
Answer: > 20 µM (inactive)

Question: Which Potency does the source give for `COc1ccccc1CN1CCCC2(CCN(C(=O)c3cccn3C)CC2)C1` here?
Answer: > 20 µM (inactive)

Question: For `O=C(Oc1ccccc1)N1CCC2(CCCN(c3ccccn3)C2)CC1`, which Potency is on record?
Answer: > 20 µM (inactive)

Question: `Cc1ccccc1-c1cncnc1N1CCN(C)CC1` was tested. Which Potency did it give?
Answer: > 20 µM (inactive)

Question: How did the Potency turn out when `CN(C)C(=O)c1ccc(-c2ccc3ncnc(N4CCNCC4)c3c2)cc1` was run?
Answer: > 20 µM (inactive)

Question: `Cn1cccc1C(=O)N1CCC2(CCCN(C(=O)Nc3cccc(C#N)c3)C2)CC1` was tested. Which Potency did it give?
Answer: > 20 µM (inactive)

Question: For `COc1ccc(NC(=O)N2CC3(CCN(C(=O)c4ccncc4)CC3)C2)cc1`, which Potency is on record?
Answer: > 20 µM (inactive)

Question: `c1csc(CNc2ncncc2-c2ccoc2)c1` was tested. Which Potency did it give?
Answer: > 20 µM (inactive)

Question: Which Potency does the source give for `COc1cccc(Nc2ncc3nc(C)c(=O)n(-c4ccccc4)c3n2)c1` here?
Answer: > 20 µM (inactive)

Question: `Cc1ccccc1-c1cc(N2CCN(C)CC2)ncn1` was tested. Which Potency did it give?
Answer: > 20 µM (inactive)

Question: `c1cncc(-c2nc(N3CCNCC3)c3ccccc3n2)c1` was tested. Which Potency did it give?
Answer: > 20 µM (inactive)

Question: `CS(=O)(=O)Nc1cccc(-c2nc(-n3ccnc3)c3ccccc3n2)c1` was tested. Which Potency did it give?
Answer: > 20 µM (inactive)

Question: Which Potency does the source give for `CC(C)NC(=O)N1CC[C@@]2(CCCN(C(=O)c3cccn3C)C2)C1` here?
Answer: > 20 µM (inactive)

Question: With `O=C(c1cc(C(F)(F)F)cc(C(F)(F)F)c1)N1CCC2(CCCN(Cc3nccs3)C2)CC1` as the compound, how does the Potency read?
Answer: > 20 µM (inactive)

Question: With `COCCn1c(=O)c(C)nc2cncnc21` as the compound, how does the Potency read?
Answer: > 20 µM (inactive)

Question: Which Potency does the source give for `CCNc1ncc2nc(C)c(=O)n(Cc3cccs3)c2n1` here?
Answer: > 20 µM (inactive)

Question: With `CN(C)c1ncc2ncc(=O)n(Cc3cccs3)c2n1` as the compound, how does the Potency read?
Answer: > 20 µM (inactive)

Question: `CCNc1ncc2ncc(=O)n(C3CC3)c2n1` was tested. Which Potency did it give?
Answer: > 20 µM (inactive)

Question: How did the Potency turn out when `COCC(=O)N1CCC2(CC1)CCN(C(=O)NC(C)C)CC2` was run?
Answer: > 20 µM (inactive)

Question: For `O=C(c1cc(C(F)(F)F)cc(C(F)(F)F)c1)N1CCC2(CC1)CN(c1ccccn1)C2`, which Potency is on record?
Answer: > 20 µM (inactive)
